Eleven molecules from PMC5540273 (PLoS ONE, 2017) can be followed below.

Among the test systems are AURKC; AXL; BLK; BMPR1A; BMPR1B; BMPR2; BMX; BRAF; BRSK1; BRSK2; BTK; BUB1; CAMK1B; CAMK1D; CAMK1G; CAMK1; CAMK2A; CAMK2B.
Conditions in all cases: concentration: 1 μM, replicates: in singlicate; n = 1
A further experiment relates to T1, BIKE.
T1 construct: gene BMP2K

For a further experiment, the system named is T2, BRK.
T2 construct: gene PTK6

SMILES strings stand for the structures.
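Note: KINOMEscan kinase panel screen.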

In the case of `Cl.c1ccc(Cn2ccc3cc(Nc4ncnc5ccccc45)ccc32)cc1` [GW275568], the “%Inh” value with AURKC is 0%; in the experiment on AXL it was 0%; in the experiment on BIKE it was 13%; in the experiment with BLK it was 0%; with BMPR1A, 0%; with BMPR1B it was 0%. Also, the “%Inh” value was 13% in the experiment with BMPR2; 18% in the experiment with BMX; 0% in the experiment on BRAF; 0% with BRK; 0% in the experiment with BRSK1; 20% in the experiment with BRSK2. Besides, the “%Inh” value worked out at 0% with BTK; 0% in the experiment with BUB1; 34% in the experiment with CAMK1B; 27% with CAMK1D; 8% in the experiment with CAMK1G; 24% in the experiment on CAMK1. Besides, the “%Inh” value in the experiment with CAMK2A came out at 9%; with CAMK2B, 0%.
On to `O=C(Nc1ccccc1F)NC1CCN(c2ccnc(Nc3ccc(F)cc3)n2)C1` (stereo not shown) [GSK1379722], for which the “%Inh” value in the experiment on AURKC was determined as 30%; in the experiment with AXL, 0%; in the experiment on BIKE it was 8%; in the experiment with BLK it was 16%; in the experiment on BMPR1A, 0%; in the experiment with BMPR1B, 0%. The “%Inh” value came to 13% in the experiment on BMPR2; 7% in the experiment on BMX; 7% with BRAF; 5% in the experiment on BRK; 17% with BRSK1; 0% with BRSK2. In addition, the “%Inh” value in the experiment with BTK is 12%; with BUB1, 44%; in the experiment on CAMK1B, 0%; with CAMK1D, 0%; in the experiment with CAMK1G, 0%; with CAMK1, 0%. The “%Inh” value with CAMK2A and in the experiment with CAMK2B was 0% each time.
For the molecule `CSc1nn2c(=O)cc(N3CCOCC3)nc2n1Cc1cccc(Cl)c1Cl` [GSK2347225], the “%Inh” value with AURKC came to 11%; in the experiment with AXL it was 45%; in the experiment on BIKE it was 29%; with BLK, 52%; in the experiment with BMPR1A it was 19%; with BMPR1B it was 1%. In addition, the “%Inh” value was 0% with BMPR2; 6% with BMX; 0% in the experiment on BRAF; 17% in the experiment with BRK; 0% in the experiment with BRSK1; 0% in the experiment with BRSK2. In addition, the “%Inh” value in the experiment on BTK stood at 0%; with BUB1, 0%; with CAMK1B, 0%; with CAMK1D it was 8%; in the experiment on CAMK1G it was 17%; in the experiment with CAMK1 it was 0%. The “%Inh” value with CAMK2A and in the experiment with CAMK2B was 0% throughout.
On to `Fc1cccc(COc2ccc(Nc3ncnc4nn5ccccc5c34)cc2Cl)c1` [GW689066], for which the “%Inh” value in the experiment with AURKC stood at 6%; in the experiment with AXL, 0%; in the experiment on BIKE, 15%; in the experiment on BLK, 57%; in the experiment on BMPR1A it was 0%; in the experiment on BMPR1B it was 0%. Moreover, the “%Inh” value came to 4% in the experiment with BMPR2; 5% in the experiment on BMX; 0% in the experiment on BRAF; 0% in the experiment on BRK; 0% in the experiment with BRSK1; 0% in the experiment on BRSK2. Besides, the “%Inh” value stood at 15% in the experiment with BTK; 49% with BUB1; 15% in the experiment with CAMK1B; 21% in the experiment on CAMK1D; 0% in the experiment on CAMK1G; 19% in the experiment with CAMK1. The “%Inh” value with CAMK2A and in the experiment with CAMK2B was 0% throughout.
Turning to `O=C(Nc1ccccc1)Nc1ccc(Oc2ccc3nccn3n2)cc1`, the “%Inh” value is given as 16% in the experiment on AURKC; 0% in the experiment on AXL; 0% in the experiment with BIKE; 13% in the experiment on BLK; 18% in the experiment with BMPR1A; 6% in the experiment with BMPR1B. Further, the “%Inh” value with BMPR2 is reported as 0%; with BMX, 8%; in the experiment with BRAF, 0%; in the experiment on BRK it was 0%; in the experiment on BRSK1, 0%; with BRSK2, 0%. Moreover, the “%Inh” value with BTK, in the experiment with BUB1, in the experiment on CAMK1B, in the experiment on CAMK1D, with CAMK1G and in the experiment on CAMK1 was 0% in each case. The “%Inh” value with CAMK2A and with CAMK2B was 0% throughout.
Consider `Cl.c1ccc(Cn2ncc3cc(Nc4ncnc5ccccc45)ccc32)cc1` [GW273749], for which the “%Inh” value with AURKC is 0%; with AXL it was 0%; with BIKE, 0%; with BLK, 17%; in the experiment with BMPR1A, 0%; in the experiment with BMPR1B, 0%. Also, the “%Inh” value in the experiment on BMPR2, with BMX, in the experiment on BRAF, in the experiment with BRK, with BRSK1 and with BRSK2 was 0% throughout. In addition, the “%Inh” value in the experiment on BTK stood at 0%; in the experiment on BUB1 it was 0%; with CAMK1B it was 13%; in the experiment on CAMK1D it was 17%; with CAMK1G it was 23%; with CAMK1, 28%. Also, the entries for the “%Inh” value with CAMK2A and in the experiment with CAMK2B were 2% and 0%, respectively.
Consider `CN1CCC(n2cnc(-c3ccc(F)cc3)c2-c2ccnc(NC3CCNCC3)n2)CC1` [SB-229482], for which the “%Inh” value in the experiment on AURKC was 0%; with AXL it was 48%; in the experiment with BIKE it was 0%; with BLK, 10%; with BMPR1A, 6%; in the experiment with BMPR1B, 0%. In addition, the “%Inh” value was determined as 1% in the experiment with BMPR2; 0% in the experiment with BMX; 0% in the experiment with BRAF; 0% with BRK; 0% with BRSK1; 0% with BRSK2. In addition, the “%Inh” value in the experiment with BTK is 10%; in the experiment with BUB1, 17%; in the experiment with CAMK1B it was 28%; with CAMK1D, 0%; with CAMK1G, 2%; with CAMK1, 0%. In addition, the “%Inh” value with CAMK2A and with CAMK2B was 0% throughout.
As to `FC(F)(F)c1cc(Nc2nccc(-c3c(-c4ccc(Cl)cc4)nn4ncccc34)n2)ccc1Cl` [GW829351], the “%Inh” value in the experiment with AURKC, with AXL, in the experiment on BIKE, with BLK, in the experiment on BMPR1A and in the experiment with BMPR1B was 0% throughout. Also, the “%Inh” value with BMPR2 was determined as 4%; in the experiment with BMX, 0%; in the experiment on BRAF it was 0%; in the experiment on BRK it was 0%; in the experiment on BRSK1, 0%; in the experiment with BRSK2, 0%. The “%Inh” value stood at 0% in the experiment on BTK; 19% with BUB1; 0% in the experiment on CAMK1B; 0% in the experiment on CAMK1D; 0% in the experiment on CAMK1G; 0% with CAMK1. The results for the “%Inh” value in the experiment on CAMK2A and in the experiment with CAMK2B were 30% and 27%, respectively.
In the case of `FC(F)(F)c1ccc(-c2cc(-c3c[nH]nc3-c3ccccn3)ccn2)cc1` [GW599550], the “%Inh” value in the experiment on AURKC turned out to be 14%; with AXL, 20%; with BIKE it was 13%; in the experiment on BLK it was 39%; in the experiment on BMPR1A it was 0%; in the experiment with BMPR1B, 0%. Further, the “%Inh” value in the experiment with BMPR2 came to 25%; with BMX, 19%; with BRAF it was 0%; in the experiment with BRK, 8%; with BRSK1, 0%; with BRSK2, 0%. Further, the “%Inh” value with BTK is on record as 0%; in the experiment on BUB1 it was 55%; with CAMK1B, 35%; in the experiment with CAMK1D, 22%; in the experiment on CAMK1G it was 1%; in the experiment on CAMK1 it was 23%. Moreover, the “%Inh” value in the experiment with CAMK2A and with CAMK2B was 0% each time.
With `CCC(CC)(CC)n1cnc2c(N)ncnc21` [SKF-97620], the “%Inh” value with AURKC is 0%; in the experiment on AXL, 0%; in the experiment on BIKE, 0%; in the experiment with BLK, 0%; in the experiment with BMPR1A, 7%; in the experiment with BMPR1B, 16%. In addition, the “%Inh” value with BMPR2 is listed as 53%; in the experiment on BMX, 0%; with BRAF, 10%; with BRK, 0%; in the experiment with BRSK1 it was 0%; in the experiment with BRSK2 it was 15%. The “%Inh” value in the experiment on BTK worked out at 0%; in the experiment on BUB1, 48%; in the experiment with CAMK1B, 18%; with CAMK1D, 4%; in the experiment with CAMK1G, 6%; with CAMK1 it was 3%. Besides, the “%Inh” value in the experiment with CAMK2A and with CAMK2B was 0% each time.
Consider `O=c1cc(N2CCOCC2)nc2n(Cc3cccc(Cl)c3)ccn12` [GSK2296823], for which the “%Inh” value is 1% in the experiment with AURKC; 0% in the experiment with AXL; 20% with BIKE; 9% with BLK; 0% in the experiment on BMPR1A; 0% in the experiment with BMPR1B. Also, the “%Inh” value was determined as 0% in the experiment on BMPR2; 20% with BMX; 10% in the experiment with BRAF; 7% with BRK; 25% with BRSK1; 0% with BRSK2. Moreover, the “%Inh” value in the experiment with BTK is listed as 0%; with BUB1, 18%; in the experiment on CAMK1B, 22%; in the experiment on CAMK1D, 22%; with CAMK1G it was 0%; in the experiment on CAMK1, 0%. Further, the “%Inh” value in the experiment on CAMK2A and in the experiment with CAMK2B was 0% throughout.
